Screening results as filed in PubChem BioAssay.
Most compounds without a hit are left out; they make up all but 10% or so of the library.
KinaseGlo FLuc: blocks Kinase-Glo luciferase, a counter-screen artifact; Kinase-Glo luciferase, ATP luminescence, 8 min; Potency, µM (series often up to 38.3 µM), for inactives: top-dose activity change, negative = inhibition, hits mostly inhibitors; 0.28% of 200,000 active; AID 1379; active means well fitted inhibition curve with a large enough effect; inconclusive means small, poorly fitted or top-dose-only effect; further: potency means the concentration at half of the fitted maximal effect; nearly all actives have a fitted effect of over 60% in size
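Inhibition of Kinase-Glo luciferase light generation was assessed at 10 uM ATP in pH 7.2 imidazole buffer, with luminescence measured after eight minutes at ambient temperature.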
ALDH1A1 inh: blocks purified human ALDH1A1 activity. Purified ALDH1A1, NADH fluorescence, propionaldehyde substrate. Potency, µM (titrated, usually from 75.3 µM), inactives show at the highest dose activity, negative = inhibition, most hits filed as inhibitors. 7.3% of 220,000 active. AID 1030;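 further: potency means the concentration at half of the fitted maximal effect; plate controls were no enzyme wells and a reference inhibitor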
Target sequence (P00352 whole entry, looked up): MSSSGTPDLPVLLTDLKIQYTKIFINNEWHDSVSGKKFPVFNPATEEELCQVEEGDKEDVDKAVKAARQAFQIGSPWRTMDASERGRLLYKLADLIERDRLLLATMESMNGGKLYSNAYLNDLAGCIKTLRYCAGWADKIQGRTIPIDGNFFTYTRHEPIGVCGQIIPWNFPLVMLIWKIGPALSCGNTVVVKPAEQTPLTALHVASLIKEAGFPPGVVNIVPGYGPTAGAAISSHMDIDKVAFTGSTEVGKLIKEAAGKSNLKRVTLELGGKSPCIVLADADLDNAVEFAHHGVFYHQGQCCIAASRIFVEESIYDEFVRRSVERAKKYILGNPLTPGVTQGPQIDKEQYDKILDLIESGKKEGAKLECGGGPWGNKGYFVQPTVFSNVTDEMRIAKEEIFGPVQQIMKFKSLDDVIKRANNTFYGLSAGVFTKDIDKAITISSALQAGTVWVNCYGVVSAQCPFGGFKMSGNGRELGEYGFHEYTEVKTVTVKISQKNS
Lamin A splicing: LMNA splicing modulation | HeLa LMNA splicing GFP/RFP minigene ratio, 48 h | Potency, µM (highest dose often 46.1 µM), for inactives: top-dose ratio change, negative = inhibition, most hits filed as inhibitors | 0.01% of 200,000 active | AID 1487; active means well fitted inhibition curve with a large enough effect in the signal ratio, with a control signal flat, not every such curve was filed as active; inconclusive means small, poorly fitted or top-dose-only effect, or effect the other way, or a change in a side signal; the % refers to the signal ratio; further: potency means the concentration at half of the fitted maximal effect
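S3 HeLa cells stably expressing lamin A-EGFP splicing minigene plus DsRed2, 600 cells/well, 48 h compound exposure at 37C. Laser-scanning cytometry; analysed as GFP (500-530 nm)/RFP (575-640 nm) total intensity ratio; 0.5% DMSO vehicle.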
HPGD block: blocks human HPGD enzyme activity. P15428. purified HPGD, NADH fluorescence kinetic, PGE2 substrate. Potency, µM, for inactives: at the highest dose activity change, negative = inhibition, most hits filed as inhibitors. 4.3% of 150,000 active; further: potency means the concentration at half of the fitted maximal effect
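NADH formation kinetics: reaction with 30 uM PGE2 and 1 mM NAD+ (final), 20 nM enzyme, Tris-HCl pH 8 with Tween 20, after 15 min compound preincubation at room temperature. Fluorescence change, last versus first of five reads.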
PNC inhibitor: perinucleolar compartment assembly inhibition. PC3M PTB-GFP, PNC prevalence imaging, 16 h; stronger effect = lower value. activity change (PNC), negative = inhibition, % at 10 µM. 3.1% of 140,000 active. AID 2417;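 active means readout at or below -70, meaning at least 70% loss of cells showing the perinucleolar compartment, a nuclear body marking cancer cells; inconclusive means readout between -30 and a set limit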;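 further: plate controls were DMSO wells for no effect and camptothecin positive control wells for full effect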
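Read-out is percentage of cells bearing a perinucleolar compartment, from automated 20x imaging of fixed, Hoechst-stained PC3M PTB-GFP cells. Cells were seeded 4 h, then exposed 16 h to compound (23 nl of library stock) in duplicate plates.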
The depositor's hits bear a star; ? = inconclusive; nt = no result shown; [ ] = remark or other dose. Unless noted, the call rests on the fitted dose curve; in most records, active means well fitted inhibition curve with a large enough effect (not every such curve was filed as active); inconclusive means small, poorly fitted or top-dose-only effect, or another doubt; inactive means no such curve, though single readings can be large or run the other way. Unless noted, on the % scale 0 is the no-effect control and ±100 the full control effect.

SMILES	KinaseGlo FLuc	ALDH1A1 inh	Lamin A splicing	HPGD block	PNC inhibitor
NS(=O)(=O)c1ccc(S(=O)(=O)N2CCCC2)cc1	5%	-10%	10%	-11%	?
COc1ccc(/C=C/C(=O)OCCC(C)C)cc1	-1%[39.9 µM]	-5%	?	-19%	nt
CC(OC(=O)c1oc2ccccc2c1COc1ccccc1)C(N)=O (stereo not drawn)	1%	2.2µM*	15%[46 µM]	nt	nt
CCOC(=O)CCC(=O)N(CCN(C(=O)CCC(=O)OCC)c1ccccc1)c1ccccc1	-1%	2%	-1%	0%	30
COc1ccc(-n2nnc3c(SCC(=O)NCc4ccco4)ncnc32)cc1	-12%	?	?	28µM*	2
CCOC(=O)N1CCN(c2c(-c3ccc(C)c(C)c3)c(=O)c2=O)CC1	3%	-11%	2%	-15%	-100*
O=C(COc1ccc(Cl)cc1Cl)Nc1ccccc1NS(=O)(=O)c1cccs1	0%	?	nt	nt	nt
O=C(N/N=C(\c1ccccc1)c1ccccn1)c1cccc([N+](=O)[O-])c1	-1%	18µM*	17%[46 µM]	nt	nt
COC(=O)CC[C@@H](C)[C@H]1CC[C@H]2[C@@H]3CC[C@@H]4C[C@H](O)CC[C@]4(C)[C@H]3C[C@H](O)[C@]12C	3%	5%	nt	-1%	nt
O=C1CCCC=C1[C@@H](O)C1CCCCC1	nt	5%[13.5 µM]	nt	nt	nt
S=c1[nH]nc(-c2ccccn2)n1/N=C/c1cccs1	-1%	2%	-4%	-19%	-22
C=CCOC(=O)C(C(C)=O)C(NC(=O)OC)c1cccc(C(F)(F)F)c1 (stereo not drawn)	nt	17%[13.5 µM]	nt	nt	nt
COc1ccc2c(c1)C(=O)[C@@H](OC(=O)NS(=O)(=O)c1ccc(C)cc1)[C@H](c1ccc(OC)c(Br)c1)O2	-1%	4%	nt	-3%	nt
Cn1sc(NC(=O)c2ccccc2Cl)nc1=O	-4%	11µM*	8%	14µM*	?
COc1cc(NC(=O)Cn2c(=O)nc(-c3ccccc3F)c3cc(Cl)ccc32)cc(OC)c1	nt	nt	-6%[46 µM]	nt	nt
COc1ccc(NC(=S)NNc2ccc([N+](=O)[O-])cc2S(=O)(=O)Nc2ccc(C)cc2C)cc1	-14%	4µM*	?	14µM*	?
O=c1c(-c2cccc(F)c2)nc2cncnc2n1C1CC1	0%	-1%	nt	-10%	nt
Cc1noc(C)c1COc1cccc(C(=O)NCc2ccccc2Cl)c1	-5%	-26%	?	16µM*	?
COC(=O)C1=C(C(=O)OC)[C@@H]2N(Cc3ccccc3)c3ccccc3[C@@]23C[C@@H](C(=O)OC)N(S(=O)(=O)c2ccc(Br)cc2)C3=N1	-11%[7.66 µM]	-2%[13.5 µM]	?	-8%	nt
O=C1CSC2(C(=O)N(Cc3ccccc3)c3ccccc32)N1c1ccc(Cl)cc1 (stereo not drawn)	nt	nt	-8%[46 µM]	nt	nt
O=C(Cn1cccc1)NC1CCCCCC1	-5%	-2%	6%	14µM*	36
NC(=O)c1c(NC(NC(=O)c2ccco2)C(=O)c2ccc(Cl)cc2)sc2c1CCCC2 (stereo not drawn)	-1%	18µM*	-5%	-20%	-10
O=C(NCc1ccco1)c1ccc2c(=O)n(CC3CCCO3)c(=S)[nH]c2c1 (stereo not drawn)	0%	3.2µM*	0%	-13%	-22
O=C(CSc1nnc(Cc2ccccc2)o1)N1CCCc2ccccc21	-3%	18µM*	1%	?	-15
CC(C)CC(=O)NC(=S)Nc1ccccc1F	-3%	-4%	9%	20µM*	-15
SMILES	KinaseGlo FLuc	ALDH1A1 inh	Lamin A splicing	HPGD block	PNC inhibitor
CCOC(=O)CSc1nnc(-c2ccoc2C)n1-c1ccc(C)cc1	2%	4%	-4%	-11%	-100*
O=C(c1cc([N+](=O)[O-])ccc1N1CCCCC1)N1CCCC1	-2%	28µM*	7%	-4%	?
Cc1ccc(CNC(=O)Cn2cc(C(=O)c3ccc(Cl)cc3)c(=O)c3ccc(C)nc32)cc1	nt	nt	8%[46 µM]	nt	nt
O=C(Nc1nccs1)c1nc(-c2ccccc2)n(-c2ccccc2)n1	-1%	3%	-1%	-6%	-28
COc1cc(OC)cc(-n2nnnc2SCC(=O)N2CCCc3ccccc32)c1	-3%	2.8µM*	-9%	-18%	?
COc1cccc(Cn2c(=O)c(-c3cc(F)cc(F)c3)nc3cnc(N(C)C)nc32)c1	nt	?	1%	nt	nt
COc1ccc(Cl)cc1NC(=O)Cn1c(=O)n2nc(C)nc2c2ccccc21	1%	7.9µM*	-9%	-21%	?
c1ccc([C@@H]2CN3CCSC3=N2)cc1	1%[17.1 µM]	3%[20.9 µM]	-9%	3%	nt
CCC1CN(C(=O)N2CCC(C(=O)N3CCN(c4ccccc4)CC3)CC2)c2ccccc2O1 (stereo not drawn)	nt	nt	-5%[46 µM]	nt	nt
O=C(/C=C/c1ccc([N+](=O)[O-])cc1)Nc1cccnc1	?	8.9µM*	10%	-24%	22
COc1cccc(NC(=O)Cn2c(=O)c3cccn3c3ccc(F)cc32)c1	nt	nt	5%[46 µM]	nt	nt
COc1ccc(/C=C2\CCn3c2nc2cc(C(=O)O)ccc2c3=O)cc1O	0%	22µM*	-1%	14µM*	-96*
CCC(=O)NCCCCCCNC(=O)CC	6%	13%	19%	4%	30
CC1=c2c(oc3cc(O)c(Nc4c(C)cc(O)cc4O)c(C)c23)=CC(=O)C1=Nc1c(C)cc(O)cc1O	-18%[7.66 µM]	22%[13.5 µM]	nt	-11%	nt
C=CCOc1ccc(CNc2nccs2)cc1OCC	0%	?	1%	-19%	74
Cc1ccc(NC(=O)C2CCN(S(=O)(=O)c3cccc4nonc34)CC2)nc1	nt	?	?	nt	-3
CN(C)S(=O)(=O)c1cccc(NC(=O)c2cc3ccccc3o2)c1	-2%	?	?	-10%	?
CCCCCCn1c(NCC)nc2c1c(=O)[nH]c(=O)n2C	0%	4%	1%	-8%	-93*
CC1(C)CC(=O)c2cc3c(N)c(C(=O)NCc4ccccc4)sc3nc2C1	-1%	?	9%	1%	88
COc1ccc(N/N=C(/N=Nc2nc(C)cc(=O)[nH]2)c2ccccc2)cc1	8.9µM*	-8%	?	-14%	-7
CC1CCCN(C(=O)C(C)Nc2cc(Cl)ccc2N2CCOCC2)C1 (stereo not drawn)	-11%	10µM*	nt	nt	nt
COC(=O)[C@@H](NC(=O)O[C@@H]1C(=O)c2ccc(OC)cc2O[C@H]1c1ccc2c(c1)OCO2)C(C)C	2%	6%	nt	-9%	nt
C=CCNC(=O)c1ccc2c(=O)n(CCCN3CCCC3=O)c(=S)[nH]c2c1	-1%	3.2µM*	nt	nt	nt
COCCOc1cnn(-c2cc(Oc3ccc(C)cc3)ncn2)c(=O)c1Cl	-4%	?	-6%	-2%	5
COc1cccc(-c2[nH]nc3c2C(c2ccoc2)C(C#N)=C(N)O3)c1 (stereo not drawn)	2%	13µM*	8%	28µM*	-23
Cc1ccc(Cl)cc1-n1ncc2c(N3CCC(C)CC3)ncnc21	nt	nt	10%[46 µM]	nt	nt
